Screening results deposited in PubChem by several laboratories.
MPTP inh – mitochondrial permeability transition pore inhibitors, primary screen, biochemical, isolated mouse mitochondria, absorbance | 360,000 compounds, 1.4% hits | inhibition, % at 10 µM | Ca2+ swelling absorbance, 30 min;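 active = inhibition of 50% or more, scaled per plate between neutral and stimulator controls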
Mdm2 MdmX PPI – inhibitors of human Mdm2-MdmX association, primary screen, cell-based, luminescence, split luciferase, SaOS-2, uHTS; Protein Mdm4 (Homo sapiens) + E3 ubiquitin-protein ligase Mdm2 (Homo sapiens), …; SaOS-2 split-luciferase Mdm2/MdmX complementation; inhibition, % at 8 µM; 330,000 compounds, 3% hits;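 active = inhibition of at least 50% at 8 µM in the primary screen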
Target sequence (O15151 whole entry, looked up): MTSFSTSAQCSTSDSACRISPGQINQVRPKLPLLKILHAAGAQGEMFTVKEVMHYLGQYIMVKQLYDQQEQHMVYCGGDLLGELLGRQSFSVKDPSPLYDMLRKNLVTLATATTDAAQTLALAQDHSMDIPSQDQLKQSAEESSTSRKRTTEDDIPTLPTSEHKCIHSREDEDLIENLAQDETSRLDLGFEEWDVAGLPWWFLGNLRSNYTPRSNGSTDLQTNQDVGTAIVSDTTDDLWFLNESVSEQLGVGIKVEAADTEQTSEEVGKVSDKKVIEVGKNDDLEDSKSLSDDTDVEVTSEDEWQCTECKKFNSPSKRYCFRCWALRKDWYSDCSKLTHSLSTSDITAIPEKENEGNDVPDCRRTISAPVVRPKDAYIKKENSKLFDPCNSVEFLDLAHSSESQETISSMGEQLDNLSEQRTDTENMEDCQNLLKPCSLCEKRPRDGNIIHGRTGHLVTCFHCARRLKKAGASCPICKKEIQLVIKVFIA
Target sequence (Q00987 whole entry, looked up): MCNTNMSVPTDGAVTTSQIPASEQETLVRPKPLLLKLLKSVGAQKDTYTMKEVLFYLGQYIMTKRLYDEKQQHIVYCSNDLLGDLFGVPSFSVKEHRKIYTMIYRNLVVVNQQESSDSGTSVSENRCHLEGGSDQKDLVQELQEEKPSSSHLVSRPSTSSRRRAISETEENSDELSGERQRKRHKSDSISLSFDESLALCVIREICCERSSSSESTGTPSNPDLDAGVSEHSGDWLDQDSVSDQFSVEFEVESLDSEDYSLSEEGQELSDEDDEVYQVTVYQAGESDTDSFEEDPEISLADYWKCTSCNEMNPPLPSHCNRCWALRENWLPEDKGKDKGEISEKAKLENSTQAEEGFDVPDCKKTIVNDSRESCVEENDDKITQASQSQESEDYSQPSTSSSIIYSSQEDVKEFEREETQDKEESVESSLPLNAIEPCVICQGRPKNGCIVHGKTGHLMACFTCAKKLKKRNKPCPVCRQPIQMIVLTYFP
Beta apoptosis – inhibitors of cytokine-induced beta cell apoptosis, primary screen, luminescence; INS-1E cytokine-induced death, ATP luminescence, 48 h; percent of positive-control rescue, neutral wells zero; protection from apoptosis, % (no concentration beside the values); 300,000 compounds, 0.8% hits;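 active = Every replicate reaches about 75%, or at least half do and their mean reaches it too, limit read from the data; inconclusive = At least half of replicates reach the limit but their mean does not; inactive = Under half of replicates reach the limit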;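 note: higher means more ATP so stronger rescue from cytokine killing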
SKKanGAS inh – S. pyogenes SKKanGAS growth inhibitors in kanamycin, primary screen, streptokinase expression inhibitor project, SKKanGAS strain, BacTiter-Glo luminescence | 6 h | inhibition, % at 7.5 µM | 300,000 compounds, 1.3% hits | AID 1662, 2009;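 active = mean replicate score, as percent of positive control median, at least 50; inconclusive = mean below 50 but one replicate at or above 50; inactive = mean and every replicate below 50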;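 note: strain carries kanamycin resistance gene driven by streptokinase promoter and grows in 40 µg/ml kanamycin; loss of luminescence reflects streptokinase promoter inhibition or plain growth inhibition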
Calb FLC – C. albicans growth inhibition with fluconazole, primary screen, CaCi-2 strain, Alamar Blue fluorescence; C. albicans CaCi-2 (fluconazole-resistant clinical isolate) + fluconazole, 48 h; growth inhibition, % (concentration not given with the values); 300,000 compounds, 0.57% hits; AID 1979, 2009;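 active = growth inhibition above about 58% in most replicates, limit read from the data, passing the limit was not always enough; inconclusive = exactly half the replicates above a set limit; inactive = most replicates below a set limit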;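 note: all wells also contain fluconazole at 8 µg/ml as a sub-toxic cotreatment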
CSC inhib – cancer stem cell viability inhibitors, primary screen, luminescence; cancer stem cell-like cells viability; inhibition, % at 7.5 µM; 300,000 compounds, 1.1% hits; in the data active = inhibition above about 75%; inconclusive = no clear call, values can overlap the other calls; tested in HMLE shEcad cells
MPTP counter – fluorescence retest of MPTP screen hits in isolated mitochondria, single concentration; shares compounds with MPTP inh; membrane potential, Rhodamine 123 fluorescence; inhibition, % at 10 µM; 5,000 compounds, 78% hits; AID 624504, 2012; in the data active = inhibition above about 22%
Each line names hits and unclear results; the compound was inactive in the other large screens (follow-up assays come after a bar, where shown). Hits are enriched below; roughly 5.4% of the tested compounds scored in any of these assays.

CN(C)S(=O)(=O)c1ccc(C(=O)Nc2nc(-c3cc4ccccc4o3)cs2)cc1	MPTP inh 84.6 | MPTP counter 87.4
Cc1cccc(NC(=O)C2C(c3ccccc3)C2(Cl)Cl)c1C (configuration not stated)	MPTP inh 71.4 | MPTP counter 76.7
CCc1ccc(C(=O)COC(=O)c2cnc(C)cn2)cc1	none
N#C/C(=C\c1ccccc1[N+](=O)[O-])c1nc(C2CC2)cs1	none
CN(CC(=O)Nc1cccc(F)c1)C(=O)C1(c2ccccc2)CC1	none (no result: SKKanGAS inh, Calb FLC)
CSc1cccc(NC(=S)N(CCCN2CCCC(C)C2)Cc2cccs2)c1 (configuration not stated)	none
CC12CCC(O)CC1=CCC1C2CCC2(C)C(c3ccn[nH]3)CCC12 (configuration not stated)	MPTP inh 57 (no result: Mdm2 MdmX PPI, Beta apoptosis, SKKanGAS inh, Calb FLC, CSC inhib) | MPTP counter 88
CCCCCCCNC(=O)C1(CC2CC(c3cccc(Br)c3)=NO2)CCN(C(=O)CCCCCBr)CC1 (configuration not stated)	none
COc1cc2c(cc1OC)[C@H](C)N(C(=O)COc1ccccc1)CC2	none
CC(NC(=O)c1ccc([N+](=O)[O-])o1)C1CC2CCC1C2 (configuration not stated)	none (no result: SKKanGAS inh, Calb FLC)
Cc1cccnc1NC(=S)Nc1ccc(Cl)c(Cl)c1	MPTP inh 90 | MPTP counter 97
CC(C)(C)NS(=O)(=O)c1ccc(NC(=O)C(Sc2ccccc2)c2ccccc2)cc1 (configuration not stated)	MPTP inh 65, Calb FLC inconclusive | MPTP counter 73
FC(F)(F)c1cccc(NC(=S)NC(c2ccccc2)c2ccccc2)c1	MPTP inh 70 (no result: Mdm2 MdmX PPI) | MPTP counter 83
COc1ccc(C(=O)OCC(=O)N2CCN(C(=O)c3ccco3)CC2)cc1OC	none (no result: SKKanGAS inh, Calb FLC)
Fc1ccc(NC(=S)NCc2ccccc2Cl)cc1	MPTP inh 92.4 (no result: Beta apoptosis) | MPTP counter 76.0
COc1cc(OC)cc(C(=O)OCC(=O)NC(c2ccccc2)c2ccccc2)c1	none (no result: SKKanGAS inh, Calb FLC, CSC inhib)
COc1ccccc1OC(C)C(=O)Nc1ccc(S(=O)(=O)N2CCN(C)CC2)cc1 (configuration not stated)	none (no result: Beta apoptosis)
CC(C)(O)C(=O)NNC(=S)Nc1cccc(C(F)(F)F)c1	none
O=C(NNC(=S)Nc1cccc(C(F)(F)F)c1)c1ccc(Cl)cc1Cl	MPTP inh 101, SKKanGAS inh 67 | MPTP counter 89
Cc1cc(N2CCN(c3nc4ccccc4s3)CC2)n2ncnc2n1	MPTP inh 82, Beta apoptosis 87 | MPTP counter 73
CC(Oc1ccc(Cl)cc1)C(=O)Nc1ccccc1C(=O)N1CCOCC1 (configuration not stated)	none
CCOC(=O)C(C)On1c(-c2ccc(Cl)cc2)nc2ccc([N+](=O)[O-])cc21 (configuration not stated)	MPTP inh 89 | MPTP counter 108
CC1CCN(c2oc(-c3ccco3)nc2S(=O)(=O)c2ccccc2)CC1	none
O=C1c2ccccc2-c2cccc(NS(=O)(=O)c3ccc(C(F)(F)F)cc3)c21	MPTP inh 64 | MPTP counter 38
CCOC(=O)C1(Cc2ccc(Cl)cc2)CCN(C(C)Cc2ccc(O)c(OC)c2)CC1 (configuration not stated)	MPTP inh 95 (no result: Beta apoptosis) | MPTP counter 95
Cc1cc(Cl)c(S(=O)(=O)N2CCSCC2)cc1OCC(=O)NC1CCCCC1	MPTP inh 86 | MPTP counter 85
S=C(NCc1cccs1)Nc1ccc(Br)cc1Cl	MPTP inh 75 | MPTP counter 79
O=C(Nc1cccnc1)Nc1ccc(F)c(Cl)c1	MPTP inh 93 | MPTP counter 85
O=[N+]([O-])c1ccc(Nc2c3ccccc3nc3ccccc23)cc1	MPTP inh 80 (no result: Beta apoptosis, CSC inhib) | MPTP counter 77
Cc1cc(Cl)ccc1OCC(=O)Nc1ccccc1NS(=O)(=O)c1cccs1	MPTP inh 51.8 | MPTP counter 78.0
CC(c1ccco1)N(C(=O)c1ccccc1NS(=O)(=O)c1cccc([N+](=O)[O-])c1)c1ccccn1 (configuration not stated)	MPTP inh 51 | MPTP counter 78
O=C(NC(NC1CCS(=O)(=O)C1)C(=O)c1cccs1)c1ccccc1 (configuration not stated)	none (no result: MPTP inh)
CN[C@@H](CO)C(=O)NC[C@H]1O[C@@H](n2cc(C)c(=O)[nH]c2=O)C[C@@H]1O	none (no result: Mdm2 MdmX PPI, Beta apoptosis, SKKanGAS inh, Calb FLC, CSC inhib)
CC1=NN(c2ccccc2)C(=O)/C1=C\C=C1/N(C)c2ccccc2C1(C)C	none
